{"source": "PubChem BioAssay (NCI)", "note": "About 83,000 compounds went through this panel and 20% of them were active in at least one assay; those are over-represented in the sample as a whole.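 Percent growth is the endpoint: 0 to 100 indicates growth inhibition (40 means 60% inhibition), 0 means no net growth, and negative values indicate cell death.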 Values without a mark were called inactive. Active and inactive are the calls of the source. How the source made its calls: active means growth percent below 10; inactive means the rest.", "data": [{"test_system": "MDA-MB-468 breast", "assay": "NCI-60 one-dose screen, 48 h (100 = growth as untreated, 0 = no growth, -100 = all killed)", "conditions": "10 µM unless noted", "values": [{"smiles": "COc1ccc(C2CC(c3cccc(OCCCCOc4cccc(C5=NN(C(C)=O)C(c6ccc(OC)cc6)C5)c4)c3)=NN2C(C)=O)cc1", "note": "(centres undefined)", "growth": "23.7%"}, {"smiles": "O=C(Nc1ccccc1[N+](=O)[O-])c1ccc(Cl)c(Cl)c1", "growth": "65.7%"}, {"smiles": "CC(C)CSc1nc(NN)c(C#N)c(-c2ccccc2)n1", "growth": "98.2%"}, {"smiles": "O=c1nc(NO)[nH]c(=O)n1Cc1ccc(F)cc1", "growth": "107%"}, {"smiles": "CCOC(=O)c1c(C)oc2ncnc(Nc3ccc(NC(=O)Nc4ccc(CC)cc4)cc3)c12", "growth": "128%"}, {"smiles": "O=C(c1ccc(F)c(F)c1Nc1ccc(I)cc1F)N1CC(O)([C@@H]2CCCCN2)C1", "growth": "25.2%"}, {"smiles": "CCN(CC)CCC(CNc1c2ccc(Cl)cc2nc2ccc(OC)cc12)c1ccccc1", "note": "(centres undefined)", "growth": "-87.1% (active)"}, {"smiles": "CCOC(=O)c1ccccc1-c1c2ccc(=[N+](C)C)cc-2oc2cc(N(C)C)ccc12", "growth": "-17.9% (active)"}, {"smiles": "C[n+]1c2ccccc2c(Nc2ccc(N3CCCCC3)cc2)c2[nH]c3ccccc3c21", "growth": "-73.8% (active)"}, {"smiles": "O=S(=O)(NCCNc1cc(-c2cn(-c3ccccc3)nc2-c2cccc(O)c2)ccn1)c1ccc(F)cc1", "growth": "-22.4% (active)"}, {"smiles": "CC(CO)(CO)C(=O)O", "growth": "99.9%"}, {"smiles": "Fc1cc2[nH]ncc2c2c3c(c(-c4cn[nH]c4C(F)(F)F)nc12)C1CCC3C1", "note": "(centres undefined)", "growth": "11.5%"}, {"smiles": "COC(=O)c1c2c(c(C)[n+]([O-])c1C)C(=O)C=C(NCc1ccc(Cl)cc1)C2=O", "growth": "-67% (active)"}, {"smiles": "COCCn1cc(-c2nc(-c3cc4cccnc4n3C)cs2)c2ccccc21", "growth": "-16.1% (active)"}, {"smiles": "CCOc1ccccc1C(=O)N1CCN(c2cc(Cl)cc(Cl)c2)CC1", "growth": "3.92% (active)"}, {"smiles": "CCCCCCCCCCCCCCCC(=O)NS(=O)(=O)OC[C@H]1O[C@@H](n2cnc3c(N)ncnc32)[C@H](O)[C@@H]1O", "growth": "-51.5% (active)"}, {"smiles": "O=C(COc1ccc(/C=C2\\C(=O)Nc3cc(Cl)ccc32)cc1)Nc1ccc(Cl)cc1", "growth": "86.8%"}, {"smiles": "O=C1CC[C@@H](C(=O)N[C@H]2CSSC[C@@H](C(=O)N/C=C/c3ccc(O)cc3)NC(=O)[C@H](Cc3ccccc3)NC(=O)[C@@H]3CCCN3C(=O)[C@@H]3CCCN3C2=O)N1", "growth": "89.5%"}, {"smiles": "CCc1nnc(NC(=O)c2cc(-c3ccc(Cl)cc3Cl)oc2C)s1", "growth": "94%"}, {"smiles": "CC(c1cc(Cl)ccc1O)c1cc(Cl)ccc1O", "growth": "6.87% (active)"}, {"smiles": "COc1cc(Nc2ncccc2/C=C/C(=O)c2cc(OC)c(OC)c(OC)c2)cc(OC)c1OC", "growth": "-2.82% (active)"}, {"smiles": "Oc1ccc(CSc2nnc(-c3ccc(Cl)cc3)o2)c2cccnc12", "growth": "26.3%"}, {"smiles": "Cc1cnc([C@]23CC[C@@H](C)[C@H](C)[C@H]2C2=CC[C@@H]4[C@@]5(C)Cc6c([nH]c7ccccc67)C(C)(C)[C@@H]5CC[C@@]4(C)[C@]2(C)CC3)o1", "growth": "90.6% [100 µM]"}, {"smiles": "CCCn1cnc2c(c1=N)C(c1ccc(F)cc1)c1sc3c(F)cccc3c1O2", "note": "(centres undefined)", "growth": "58.4%"}, {"smiles": "O=C(/C=C/c1ccc(Cl)cc1)c1ccc(Nc2nc(NCCO)nc(N3CCOCC3)n2)cc1", "growth": "69.4%"}, {"smiles": "Cc1cccc2ccccc12", "growth": "103%"}, {"smiles": "COc1cnc2c(c1)C(=O)c1c-2n(CCCNC(C)C)c(=O)c2cc(F)ccc12", "growth": "-63.6% (active)"}, {"smiles": "CN(C)CSc1nc2ccccc2s1", "growth": "110%"}, {"smiles": "Nc1ncnc2c1N=C(c1ccc3c(c1)OCO3)CC(c1cccc(Nc3ccnc4cc(Cl)ccc34)c1)N2", "note": "(centres undefined)", "growth": "33.2%"}, {"smiles": "O=S1(=O)OC(c2ccc(O)c(Cl)c2)(c2ccc(O)c(Cl)c2)c2ccccc21", "growth": "114%"}, {"smiles": "COC(=O)/C=C/c1c(C2(C)NC(=O)c3ccccc3N2)c(=O)oc2ccc(Cl)cc12", "note": "(centres undefined)", "growth": "88.7%"}, {"smiles": "COc1ccc(OC)c2c1CCC1(C2)NC(=O)NC1=O", "note": "(centres undefined)", "growth": "106%"}, {"smiles": "CSc1ccc(C(=NNS(=O)(=O)c2ccc(C)cc2)c2ccc(Cl)cc2)cc1", "growth": "112%"}, {"smiles": "CCN1C(=O)N(CC)C2C1NC(=O)N2/N=C/C=C/c1ccccc1", "note": "(centres undefined)", "growth": "19.5%"}, {"smiles": "COC(=O)c1ccc2c(c1)[n+](=O)c(C(C)=O)c(C(F)(F)F)n2[O-]", "growth": "-83.7% (active)"}, {"smiles": "CC1(C)[C@@H](NOCCCN)CC[C@]2(C)[C@H]3C(=O)C=C4[C@@H]5C[C@](C)(C(=O)O)CC[C@]5(C)CC[C@@]4(C)[C@]3(C)CC[C@@H]12", "growth": "-39.5% [100 µM] (active)"}, {"smiles": "CCN(CC)CCOc1ccc(-c2c(-c3ccccc3)c(=O)oc3ccccc23)cc1", "growth": "72.9%"}, {"smiles": "O=C(NCc1ccco1)C1CCN(S(=O)(=O)c2ccc(Cl)cc2)CC1", "growth": "56.2%"}, {"smiles": "CN1CCN(Cc2ccc(NC(=O)c3cncc(C#Cc4cnc(N)c5cccnc45)c3)cc2C(F)(F)F)CC1", "growth": "15.8%"}]}]}
